Measured values taken from the supplement of paper PMC9262897, “Low-cost anti-mycobacterial drug discovery using engineered E. coli” (Nature Communications, 2022).
Structures can show the parent of a compound that is named as a salt. ± gives the standard deviation of the averaged measurements.

Legend:
Experiment in all cases: growth (OD600 after 10 h); higher = more growth (less inhibition)
[1] = system: E. coli TESEC Alr+ wild-type control; settings: compound 0.1 mM; raw OD600 reference: median of DMSO wells 0.241, cell-free background 0.041
Experimental: (§1)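 TESEC Mtb Alr E. coli, or the Alr+ wild-type control, in 384-well plates with Prestwick library compounds at 0.1 mM and 1% DMSO, across arabinose induction levels of 1E3 to 1E7 nM. Growth is read as OD600 after 10 h at 37 °C in triplicate biological replicates.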

E. coli TESEC Mtb Alr [2] = settings: compound 0.1 mM
Experimental: as §1

E. coli TESEC Mtb Asd = settings: compound 0.1 mM
Experimental: (§2)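 TESEC E. coli strains in which the native enzyme is deleted and replaced by arabinose-inducible Mtb Asd, DapB, CysH or TrpD, each grown in its selective medium. Strains were screened against the Prestwick library at 0.1 mM and 1% DMSO in 384-well format at low and high arabinose induction. Growth is read as OD600 after 10 h in triplicate.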

E. coli TESEC Mtb DapB = settings: compound 0.1 mM
Experimental: as §2

[3] = system: E. coli TESEC Alr+ wild-type control; settings: compound 0.1 mM; raw OD600 reference: median of DMSO wells 0.49, cell-free background 0.052
Experimental: (§3)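 TESEC Mtb Alr E. coli (ΔaraC ΔtolC ΔentC Δalr ΔdadX, arabinose-inducible Mtb Alr) or the Alr+ wild-type control strain, grown in defined M9-fructose medium without D-alanine in 96-well plates with Prestwick library compounds at 0.1 mM and 1% DMSO. Low Alr induction is 0.1 µM arabinose and high induction is 10 mM arabinose.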

E. coli TESEC Mtb Alr [4] = settings: compound 0.1 mM; remark: listed apart in the source
Experimental: as §3

[5] = arabinose 1000 nM, raw OD600 reference: median of DMSO wells 0.294, cell-free background 0.041
[6] = arabinose 10000 nM, raw OD600 reference: median of DMSO wells 0.264, cell-free background 0.041
[7] = arabinose 100000 nM, raw OD600 reference: median of DMSO wells 0.201, cell-free background 0.041
[8] = arabinose 1000000 nM, raw OD600 reference: median of DMSO wells 0.193, cell-free background 0.041
[9] = arabinose 10000000 nM, raw OD600 reference: median of DMSO wells 0.146, cell-free background 0.041
[10] = arabinose induction (level): High, raw OD600 reference: median of DMSO wells 0.331, cell-free background 0.041
[11] = arabinose induction (level): Low, raw OD600 reference: median of DMSO wells 0.417, cell-free background 0.041
[12] = arabinose induction (level): High, raw OD600 reference: median of DMSO wells […], cell-free background 0.041
[13] = arabinose induction (level): Low, raw OD600 reference: median of DMSO wells 0.227, cell-free background 0.041
[14] = arabinose 100 nM, raw OD600 reference: median of DMSO wells 0.413, cell-free background 0.052
[15] = arabinose 10000000 nM, raw OD600 reference: median of DMSO wells […], cell-free background 0.052

SMILES | growth [1] | growth (E. coli TESEC Mtb Alr [2]; [5]) | growth (E. coli TESEC Mtb Alr [2]; [6]) | growth (E. coli TESEC Mtb Alr [2]; [7]) | growth (E. coli TESEC Mtb Alr [2]; [8]) | growth (E. coli TESEC Mtb Alr [2]; [9]) | growth (E. coli TESEC Mtb Asd; [10]) | growth (E. coli TESEC Mtb Asd; [11]) | growth (E. coli TESEC Mtb DapB; [12]) | growth (E. coli TESEC Mtb DapB; [13]) | growth [3] | growth (E. coli TESEC Mtb Alr [4]; [14]) | growth (E. coli TESEC Mtb Alr [4]; [15])
NC(=O)c1cnccn1 [Pyrazinamide] | 0.244 ± 0.0055 | 0.284 ± 0.01 | 0.267 ± 0.0063 | 0.208 ± 0.03 | 0.185 ± 0.007 | 0.14 ± 0.0018 | 0.289 ± 0.057 | 0.382 ± 0.11 | 0.195 ± 0.029 | 0.209 ± 0.019 | 0.538 ± 0.071 | 0.421 ± 0.013 | 0.366 ± 0.015
Cc1cc(-c2ccccc2)nnc1NCCN1CCOCC1 [Minaprine dihydrochloride] | 0.227 ± 0.0047 | 0.288 ± 0.011 | 0.25 ± 0.0072 | 0.182 ± 0.012 | 0.155 ± 0.004 | 0.156 ± 0.0078 | 0.212 ± 0.028 | 0.342 ± 0.074 | 0.185 ± 0.0026 | 0.225 ± 0.045 | 0.498 ± 0.045 | 0.409 ± 0.0057 | 0.318 ± 0.029
C[C@H](CCC(=O)O)[C@H]1CC[C@H]2[C@@H]3C(=O)C[C@@H]4CC(=O)CC[C@]4(C)[C@H]3CC(=O)[C@]12C [Dehydrocholic acid] | 0.252 ± 0.0042 | 0.252 ± 0.062 | 0.25 ± 0.012 | 0.186 ± 0.022 | 0.183 ± 0.0057 | 0.138 ± 0.0079 | 0.329 ± 0.068 | 0.33 ± 0.07 | 0.196 ± 0.0059 | 0.236 ± 0.04 | 0.569 ± 0.034 | 0.406 ± 0.0045 | 0.3 ± 0.0058
Cn1cnc2c1c(=O)[nH]c(=O)n2C [Theobromine] | 0.255 ± 0.0061 | 0.313 ± 0.018 | 0.289 ± 0.015 | 0.218 ± 0.02 | 0.189 ± 0.0034 | 0.155 ± 0.011 | 0.483 ± 0.0089 | 0.454 ± 0.03 | 0.206 ± 0.008 | 0.249 ± 0.036 | 0.461 ± 0.015 | 0.404 ± 0.014 | 0.365 ± 0.022
c1ccc2c(c1)CCCc1cc(NCCN3CCOCC3)nnc1-2 | 0.215 ± 0.0088 | 0.285 ± 0.013 | 0.278 ± 0.0085 | 0.17 ± 0.029 | 0.149 ± 0.0053 | 0.133 ± 0.0058 | 0.194 ± 0.055 | 0.477 ± 0.044 | 0.179 ± 0.0094 | 0.2 ± 0.013 | 0.4846 ± 0.0026 | 0.4087 ± 0.0033 | 0.328 ± 0.03
CN1CCN(CCCN2c3ccccc3Sc3ccc(Cl)cc32)CC1 [Prochlorperazine dimaleate] | 0.04087 ± 0.00015 | 0.041 ± 0.00045 | 0.03943 ± 0.00025 | 0.0418 ± 0.00082 | 0.0404 ± 0.0023 | 0.0433 ± 0.00072 | 0.059 ± 0.0069 | 0.166 ± 0.025 | 0.156 ± 0.021 | 0.139 ± 0.0076 | 0.04753 ± 0.00025 | 0.287 ± 0.21 | 0.0531 ± 0.0013
C=C1C[C@H]2[C@@H]3C=C(C)C4=CC(=O)CC[C@]4(C)[C@H]3CC[C@]2(C)[C@@]1(OC(C)=O)C(C)=O [Melengestrol acetate] | 0.20603 ± 0.00015 | 0.281 ± 0.013 | 0.295 ± 0.011 | 0.166 ± 0.0027 | 0.176 ± 0.0085 | 0.148 ± 0.0027 | 0.213 ± 0.071 | 0.343 ± 0.11 | 0.187 ± 0.0082 | 0.211 ± 0.036 | 0.205 ± 0.053 | 0.3558 ± 0.0033 | 0.142 ± 0.053
O=S(=O)(O)c1cc(O)ccc1O [Ethamsylate] | 0.252 ± 0.0066 | 0.311 ± 0.0039 | 0.258 ± 0.0087 | 0.206 ± 0.018 | 0.182 ± 0.0086 | 0.13 ± 0.0042 | 0.211 ± 0.034 | 0.391 ± 0.0046 | 0.191 ± 0.013 | 0.244 ± 0.025 | 0.525 ± 0.079 | 0.41 ± 0.015 | 0.344 ± 0.022
